This is one part of a sample in which hits are shown more often than they occur.
TTR transcr act: TTR transcription activators in neuroblastoma reporter cells, primary screen, cell-based, luminescence, SH-SY5Y, TTR promoter Gaussia luciferase | activation, % at 16.7 µM | AID 1117267, 2014 | 1.3% of 92,000 active | 100% = recombinant luciferase protein wells;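 active = activation above the mean of all tested compounds plus 3 SD, cut at about 9.5% in these data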;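 also: cells exposed to compounds for one day before reading; 0% = median of all test compound wells on the plate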
HuH7 TTR inh: TTR promoter reporter inhibitors in hepatoma cells, counter-screen for TTR transcription activator project, cell-based, luminescence, HuH7 hepatoma | inhibition, % at 16.7 µM | HuH7 TTR promoter-Gaussia luciferase reporter | 4% of 1,100 active | AID 1117279, 2014 | shares compounds with TTR transcr act;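 active = average inhibition above the solvent-only control wells' mean plus 3 SD, cut at about 15% in these data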;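 also: 0% = cells with DMSO only and 100% = cells with inhibitor control FD; inhibitors lower well luminescence so higher value means more inhibition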
TTR act confirm: TTR transcription activators, retest, confirmation, cell-based, luminescence, SH-SY5Y, triplicate; shares compounds with TTR transcr act; 1,100 tested, under 10 active; SHSY5Y TTR promoter Gaussia luciferase; 100% = purified Lucia enzyme wells, no cells; AID 1117280, 2014; activation, % at 16.7 µM;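 active = mean activation above a set limit taken from the earlier primary screen, cut at about 11% in these data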;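 also: 0% = DMSO-treated cells and 100% = recombinant Lucia luciferase without cells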
Starred values were filed as active, the others as inactive; x = no result shown.

SMILES | TTR transcr act | HuH7 TTR inh | TTR act confirm
O=C(Nc1ccc(F)cc1)c1ccccc1 | -1 | x | x
Brc1ccc(-c2csc(-c3ccncc3)n2)cc1 | -1 | x | x
O=C(COC(=O)CSc1ccc([N+](=O)[O-])cc1)NCc1cccs1 | 0 | x | x
CC(=NNC(=O)c1ccc(NS(=O)(=O)c2ccc(Br)cc2)cc1)c1cccnc1 | 0 | x | x
COc1cc(O)c([C@@H](CC(=O)N2CC(C)CC(C)C2)c2ccc3c(c2)OCO3)c(OC)c1 (some centres undefined) | 1 | x | x
COc1ccc(S(=O)(=O)Nc2ccc3c(c2)C(=O)N([C@@H](C)CO)C[C@H](C)[C@H](CN(C)CC2CC2)O3)cc1 | 3 | x | x
Clc1ccc2c(c1)c1ccccc1n2CN1CCOCC1 | 22* | -8 | 0
CCOC(=O)[C@@]12CCC3=C1N(CCC3)C(=O)[C@H](CC(=O)N1CCSCC1)C2 | 0 | x | x
C/C(=N\Nc1ccc(Cl)c(C(=O)O)c1)c1ccc2c(c1)OCO2 | 0 | x | x
CSc1ncnc2c1ncn2CCCNCCCc1ccccc1 | 1 | x | x
C[C@H]1[C@@H](OC(=O)Nc2ccccc2Cl)CC[C@@]23CCCN2C(=O)CCC[C@@H]13 | 1 | x | x
CCOC(=O)C1=C(c2ccccc2)OC(N)=C(C#N)C1c1ccco1 (centres undefined) | 13* | -4 | 0
COC(=O)Cn1ncn2c(cc3oc(C)cc32)c1=O | 25* | -15 | 0
O=C1CCC[C@H]2C[C@H](NCc3ccc(Cl)cc3)CC[C@]23CCCN13 | 0 | x | x
CCn1c(=O)cc(OCC(=O)NCCc2ccc(OC)c(OC)c2)c2ccccc21 | 1 | x | x
O=C(/C=C/[C@H]1O[C@@H](n2cnc3c(NC(=O)c4ccccc4)ncnc32)[C@H](O)[C@@H]1O)NCCc1c[nH]c2ccccc12 | -1 | x | x
CCn1c(=O)cc(OCC(=O)NCC2CCCO2)c2ccccc21 (centres undefined) | -2 | x | x
CN1C(=O)CSC1=Nc1ccc(F)cc1 | -1 | x | x
CN(C)C(=O)C[C@@H]1C=C[C@@H](NC(=O)C2CCC2)[C@@H](CO)O1 | -1 | x | x
CCCCNC(=O)O[C@H]1CC[C@@]23CCCN2C(=O)CCC[C@H]3[C@H]1CCC | 3 | x | x
CCN1C(=O)[C@@H]2[C@@H](c3ccc(-c4ccc(C(C)=O)cc4)cc3)N3CCCC[C@@]3(C(=O)OC)[C@@H]2C1=O | 12* | 1 | -1
O=C(/C=C/c1ccccc1[N+](=O)[O-])N1CCN(c2ccccc2F)CC1 | 0 | x | x
Cc1ccc2nc(/C(C#N)=C\c3ccc(Oc4ccc([N+](=O)[O-])cn4)cc3)[nH]c2c1 | -1 | x | x
CC(C)=CCN1CCN(Cc2ccc3nsnc3c2)CC1CCO (centres undefined) | 1 | x | x
O=C(CSc1ccc2c(c1)OCCO2)Nc1cccnc1 | 0 | x | x
SMILES | TTR transcr act | HuH7 TTR inh | TTR act confirm
Cc1ccc(C)c(SCC(=O)NNC(=O)c2csc(N3CCOCC3)n2)c1 | 31* | -14 | -1
CCOC(=O)[C@H]1[C@H]2COc3ccc(Cl)cc3[C@@H]2N2C(=O)c3cc(Br)ccc3NC(=O)[C@@]12C | 16* | 5 | 0
COc1ccc2nc(NN=C(C)c3ccccn3)cc(C)c2c1 | -2 | x | x
C[C@@H]1CN([C@H](C)CO)C(=O)CCCn2nncc2CO[C@@H]1CN(C)C(=O)Nc1ccc2c(c1)OCO2 | -1 | x | x
CCOC(=O)C(NC(=O)c1ccccc1)(OCC1(CC)COC1)C(F)(F)F (centres undefined) | -3 | x | x
O=C(Nc1ccc(F)cc1)OCc1cn(Cc2ccccc2)nn1 | 1 | x | x
COc1ccc(CNc2ncnc3cc(OC)c(OC)cc23)cc1 | 10* | -18 | 1
Cc1ccc(OCC(=O)NCCNC(=O)c2cnccn2)cc1 | 3 | x | x
CCOC(=O)C1=C[C@@H](C(C)C)N(S(=O)(=O)c2ccc([N+](=O)[O-])cc2)[C@H]1c1ccccc1 | -3 | x | x
CC(C)c1ccc(NC2CCCN(C(=O)c3cnc4ccccn4c3=O)C2)cc1 (centres undefined) | 0 | x | x
CCC[C@H]1[C@@H](NCc2ccccc2)CC[C@@]23CCCN2C(=O)CCC[C@@H]13 | 0 | x | x
COC(=O)c1cnn(-c2ccccc2)c1/C=N/NC(=S)Nc1ccccc1 | 11* | -5 | -1
CN(N=Nc1cccc([N+](=O)[O-])c1)c1cccc([N+](=O)[O-])c1 | 20* | -8 | -1
COc1nccc(C(F)(F)F)c1C(=O)Nc1ccc(Cl)cc1 | 0 | x | x
COc1cccc(NC(=O)CN(C)C(=O)c2ccc(-c3ccccc3Cl)o2)c1 | -2 | x | x
COc1ccc(NC(=S)N(Cc2cccc(Br)c2)CC2CCC(C(=O)O)CC2)cc1 (centres undefined) | 43* | -21 | -1
CCOC(=O)[C@@]12CCCC=C1N(CCc1ccc(Cl)cc1)C(=O)[C@H]2CC(=O)N1CCN(C(=O)c2ccco2)CC1 | -3 | x | x
CC(C)(C)S(=O)N1Cc2cc(=O)n(Cc3ccccc3)cc2[C@H]1CCO (some centres undefined) | 11* | -9 | 1

Source: PubChem BioAssay (The Scripps Research Institute Molecular Screening Center)
